# Source: PubChem BioAssay (National Center for Advancing Translational Sciences (NCATS))
# HP1b chromo inh: inhibitors of HP1-beta chromodomain binding to methylated histone tails; P83916; AlphaScreen HP1-beta / biotin-H3K9me3 peptide binding; Potency, µM (titrated, usually from 114 µM), hits mostly inhibitors; hit rate 0.56% among 390,000; AID 540317; note: nearly all actives have a fitted effect of over 70% in size
#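 HP1-beta protein (50 nM final) preincubated 30 min at room temperature with biotinylated H3(1-18)K9me3 peptide (50 nM) in PBS pH 7.4, 0.01% Tween-20, then compound added for 30 min. AlphaScreen streptavidin donor/nickel chelate acceptor beads (10 ug/mL final), 30 min dark, luminescence read.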
# Sfp PPTase inh: inhibitors of Bacillus subtilis Sfp phosphopantetheinyl transferase | Potency, µM, hits mostly inhibitors | hit rate 3.5% among 310,000 | Q9F4F7 | AID 1490 | Biochemical Sfp PPTase activity, qHTS;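 note: the enzyme is Sfp with the accession as filed and its product quenches rhodamine fluorescence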
#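 Reaction rates are the 30-min fluorescence difference (ex 525, em 598 nm) in wells containing 15 nM Sfp, 5 uM rhodamine-CoA and 12.5 uM BHQ-2-YbbR at pH 7.6 with 10 mM MgCl2.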
# G9a inh: G9a (human) methyltransferase inhibition; Q96KQ7; G9a H3K9 monomethylation, AlphaScreen, 2 h; Potency, µM (highest dose often 102 µM), actives largely listed as inhibitors; hit rate 8.8% among 350,000; AID 504332; note: nearly all actives have a fitted effect of over 75% in size
#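 Quantitative HTS format: methyltransferase activity on a biotin-tagged H3K9 peptide is measured by AlphaScreen, using a rabbit anti-monomethyl-H3K9 antibody with streptavidin donor and anti-IgG acceptor beads. Final levels are 20 nM enzyme, 500 nM peptide, 20 uM SAM; 2 h RT.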
# BAZ2B block: blocks human BAZ2B; Q9UIF8; AlphaScreen BAZ2B-H3K14Ac peptide displacement; Potency, µM (top dose mostly 114 µM), actives largely listed as inhibitors; hit rate 4.4% among 360,000; AID 504333; note: nearly all actives have a fitted effect of over 60% in size
#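 Inhibition is scored as reduced AlphaScreen emission. The BAZ2B/b-H3(5-23)K14Ac complex (50 nM each) in PBS pH 7.4, 0.01% Tween-20 meets compound (up to 110 uM) for 30 min at RT before bead addition.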
# PLK1 PBD inh: blocks phosphopeptide binding to human PLK1 polo-box domain; hit rate 2.8% among 360,000; Plk1 PBD binding of FITC phosphopeptide, fluorescence polarization; P53350; Potency, µM, hits mostly inhibitors; AID 720504; note: series mostly up to about 57 µM; nearly all actives have a fitted effect of over 65% in size
# Target sequence (P53350 whole entry, looked up, the tested form may be a part): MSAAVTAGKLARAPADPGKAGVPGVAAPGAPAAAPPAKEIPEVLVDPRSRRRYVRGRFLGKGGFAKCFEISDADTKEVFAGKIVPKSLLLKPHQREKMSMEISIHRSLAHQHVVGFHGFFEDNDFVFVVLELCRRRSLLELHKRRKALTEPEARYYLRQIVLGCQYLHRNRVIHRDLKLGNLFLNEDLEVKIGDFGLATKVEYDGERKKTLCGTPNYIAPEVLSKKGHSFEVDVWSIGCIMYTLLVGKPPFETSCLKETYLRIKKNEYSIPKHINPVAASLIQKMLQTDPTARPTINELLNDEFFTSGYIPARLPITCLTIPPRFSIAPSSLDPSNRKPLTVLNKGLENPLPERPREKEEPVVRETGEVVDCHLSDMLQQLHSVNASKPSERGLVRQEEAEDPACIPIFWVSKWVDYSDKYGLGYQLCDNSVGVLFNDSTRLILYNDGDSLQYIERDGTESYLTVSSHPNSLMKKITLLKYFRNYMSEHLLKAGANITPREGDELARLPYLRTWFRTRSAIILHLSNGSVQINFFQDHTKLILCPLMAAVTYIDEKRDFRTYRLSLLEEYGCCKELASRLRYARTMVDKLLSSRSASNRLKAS
# JMJD2A Tudor inh: JMJD2A Tudor domain (human) inhibition. O75164. AlphaScreen JMJD2A-Tudor / H3K4me3 peptide binding. Potency, µM (series often up to 114 µM), hits mostly inhibitors. hit rate 4.4% among 390,000; note: nearly all actives have a fitted effect of over 50% in size
# Numbers stand for hits; - = inactive; ? = inconclusive; . = no result shown; ! = a repeat was not active; [ ] = remark or other dose. Hits are enriched below; roughly 12% of the tested compounds scored in any of these assays. Calls come from the whole dose curve; as a rule, active = well fitted curve in the direction sought with a large enough effect; inconclusive = small, poorly fitted or top-dose-only effect, or another doubt; inactive = no such curve, though single readings can be large; an effect the other way counts as inactive or inconclusive.
SMILES,HP1b chromo inh,Sfp PPTase inh,G9a inh,BAZ2B block,PLK1 PBD inh,JMJD2A Tudor inh
CS(=O)(=O)c1ccc(C(=O)OCC(=O)NC(=O)C2CCCCC2)cc1[N+](=O)[O-],-,25.1µM,-,-,-,-
Cc1cccc(Nc2n[nH]c(=S)s2)c1C,?,20µM,?,45µM,30µM,5.6µM
COc1ccc(CNC(=O)/C=C/c2ccco2)cc1OC,-,45µM,45µM,-,-,-
Cc1ccnc(NC(=O)CCS(=O)(=O)c2ccccc2)c1,-,-,79.4µM,-,-,-
O=C1NC(=S)N/C1=C/c1ccc(-c2c(Br)cc([N+](=O)[O-])cc2Br)o1,.,-,11.2µM,?,.,.
Nc1cnn(Cc2ccccc2F)c1,?,-,?,40µM,-,50µM
COc1ccc(OC)c(NC(=O)c2nnn(CC(=O)Nc3ccc4c(c3)OCO4)c2N)c1,-,-,-,?,-,-
Oc1c(C=Nc2ccccc2Cl)[nH]c2ccccc12,-,?,8.9µM,-,-,?
COc1ccccc1-c1nc(C#N)c(N2CCN(c3ccccc3)CC2)o1,?,-,?,11µM,-,?
COc1ccccc1NC(=O)C1=C(C)Nc2nc(-c3ccco3)nn2C1c1ccccc1 (stereo not given),-,.,-,-,.,-
Cc1ccc(S(=O)(=O)N2CCOCC2)cc1NC(=O)CNc1ccccc1N1CCCC1=O,-,.,?,-,-,-
CCCc1cc(=O)oc2cc(OCC(=O)Nc3ccccn3)ccc12,-,-,.,-,-,-
O=C(NNC(=O)c1ccco1)c1ccco1,.,.,.,.,-,.
O=C(CN1CCN(c2nc(-c3ccc(Cl)cc3)cs2)CC1)NCc1ccco1,-,-,-,-,-,-
O=C(CCCSc1nc2ccccc2[nH]1)N1CCN(c2ccccc2)CC1,-,-,44.7µM,-,-,-
CC(C)CN(CC(C)C)C(=O)CC(=O)NC(=O)c1ccc(Cl)cc1,-,-,-,89µM,-,-
CC(C)(C)C(=O)NC1CCN(CC(=O)Nc2ccc3c(c2)OCO3)CC1,-,-,-,-,-,-
CC(C)CC(=O)Nc1nc2ccc(S(C)(=O)=O)cc2s1,-,20µM,50.1µM,-,-,-
O=C(NCCCn1ccnc1)/C(=C\c1ccccc1Cl)NC(=O)c1ccccc1,-,-,.,?,-,-
COc1ccc(-c2nc(CSCC(=O)N3CCN(c4cccc(C)c4)C(C)C3)c(C)o2)cc1OC (stereo not given),-,-,45µM,45µM,-,56µM
CCN(CC)CCCn1c(=S)[nH]c2cc(Cl)ccc2c1=O,-,-,?,-,?,-
COc1ccc(-c2nnc(SC)nc2-c2ccc(OC)c([N+](=O)[O-])c2)cc1[N+](=O)[O-],?,.,.,.,-,2.5µM
NS(=O)(=O)c1ccc(CCNC(=O)CNS(=O)(=O)c2cccc(Br)c2)cc1,-,-,-,?,5.3µM,-
O=C(N/N=C/c1oc(O)c2ccccc12)c1ccccc1,-,-,11µM,-,-,-
Cn1c(=O)c2c(nc(N/N=C/c3ccco3)n2C)n(C)c1=O,-,18µM,.,-,-,-
SMILES,HP1b chromo inh,Sfp PPTase inh,G9a inh,BAZ2B block,PLK1 PBD inh,JMJD2A Tudor inh
CCn1c(Cc2ccccc2)nnc1SCC(=O)Nc1ccc(N)cc1,-,-,50µM,-,-,-
COc1ccc(S(=O)(=O)Nc2cccc3c2O[C@H](CN(C)C(=O)NC2CCCCC2)[C@@H](C)CN([C@H](C)CO)C3=O)cc1,-,.,.,.,-,-
COc1ccc(N(C(=O)c2snc(C(N)=O)c2N)C(C(=O)NC2CCCC2)c2cc(OC)ccc2OC)cc1 (stereo not given),-,-,-,-,-,-
COC(=O)C/C=C1\c2ccccc2[C@H](OC)[C@H]1C,.,-,.,.,.,.
O=C(Nc1ccc2c(c1)OCO2)C1CC(c2ccccc2Cl)=NO1 (stereo not given),-,-,-,-,-,-
O=C(NCC(c1ccco1)N1CCc2ccccc21)c1ccccc1 (stereo not given),-,.,50µM,?,-,?
COc1cc(NC(=O)NC(C)(C(F)(F)F)C(F)(F)F)cc(OC)c1OC,-,-,50µM,-,-,-
Cc1ccc2c(CN3CCN(Cc4ccccc4)CC3)cc(=O)oc2c1,-,-,-,-,-,-
COc1ccc(CNC(=O)CSC(=S)N2CCCC2)cc1,-,.,-,-,-,-
CCOc1ccc(N2C(=O)c3cccnc3C2=O)cc1,-,-,-,56µM,-,?
CC(C)OCCCN1C(=O)c2[nH]nc(-c3ccccc3O)c2C1c1cccc(OCc2ccccc2)c1 (stereo not given),-,.,-,-,.,-
CSc1nc(-c2ccccc2)c(C#N)c(=O)[nH]1,-,-,-,-,26.7µM,-[11.4 µM]
O=C(Nc1nccs1)C1CC=CC2CCN(Cc3ccc(Cl)c(Cl)c3)C(=O)C21 (stereo not given),-,-,.,.,.,-
CC(=O)C1(C)C(=O)N(c2ccc(F)cc2)C(=O)N1c1ccc(F)cc1 (stereo not given),-,.,.,.,-,-
CC1(C)NC(=O)N(CCCC(=O)Nc2ccc(C(F)(F)F)cc2)C1=O,-,.,-[2.33 µM],-,-,-
Cc1ccc(C)c(CSc2nnc([C@@H]3CCCN3)o2)c1,-,-,-,?,-,-
CCOC(=O)c1c(CN2CCOCC2)n(C)c2cc(Br)c(O)c(CN(C)C)c12,-,-,11µM,?,-,-
COc1ccc(-n2nnc3c(SC(C(C)=O)C(=O)N(C)C)ncnc32)cc1 (stereo not given),?,18µM,.,-,24µM,-
O=C(Nc1ccccc1)c1ccc(-c2ccccc2C(F)(F)F)o1,-,-,45µM,-,-,-
COc1ccc(NC(=S)NC(NC(=O)/C=C/c2ccccc2)C(Cl)(Cl)Cl)cc1 (stereo not given),-,-,-,-,-,-
CCN(CC)C(=O)[C@H]1C[C@H](CC(=O)NC/C=C(\C)CCC=C(C)C)C(=O)N2CCc3c([nH]c4cc(CCC(=O)N(C)C)ccc34)[C@]12C,-,.,.,.,-,-
CCOc1ccc(OCC(=O)Nc2nccs2)cc1,-,-,35µM,?,-,-
CCN(CC(=O)Nc1ccc(OC)cc1)C(=O)Cc1coc2cc(C)c(C)cc12,-,.,?,-,-,-
COc1cccc(CN2CCN(S(=O)(=O)c3ccc(NC(C)=O)cc3)CC2)c1OC,?,-,-,-,-,2.5µM
Cc1ccc(CNC(=O)c2ccc(N3CCC4(CC3)CC(c3ccccc3)=NO4)c(NC(=O)c3c(Cl)cccc3Cl)c2)cc1,-,.,-[2.33 µM],-,-,-
Cc1cc(C)cc(NC(=O)CSc2oc(-c3cccs3)nc2S(=O)(=O)c2ccccc2)c1,-,.,-,-,.,-
O=c1c(-c2ccc(F)cc2)nc2cncnc2n1C1CC1,.,-,-[12.7 µM],.,.,.
COc1ccc(Cn2c(SCc3cc(C)ccc3C)nc3cc(OC)c(OC)cc3c2=N)cc1,-,3.2µM,?,?,-,?
Cn1nccc1C(=O)NC(=S)Nc1cc(Cl)cc(Cl)c1,-,-,?,-,?,22µM
